Screening results deposited in PubChem by National Center for Advancing Translational Sciences (NCATS).
TSHR antag = Antagonists of the Thyroid Stimulating Hormone Receptor: HTS campaign | activity change, negative = inhibition, % at 11.5 µM | 0.2% of 330,000 active | TSHR-expressing cells, TSH-stimulated cAMP HTRF, 2 h; stronger effect = lower value | Thyrotropin receptor (Homo sapiens), P16473;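 active means activity change below a set negative limit, meaning inhibition stronger than a set level, cut at about -70% in these data; inconclusive means activity change between two set negative limits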; further: on the % scale 0 is the no-effect control and ±100 the full control effect
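Read-out is FRET at 665 nm (cryptate excitation 337 nm) from a cryptate-tagged anti-cAMP antibody, competed by cell cAMP against cAMP-d2. Compounds are tested on freshly harvested TSHR cells challenged with 4nM TSH (EC80) for 2 hours at 37 deg C.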
VDR inh = Inhibitors of the vitamin D receptor (VDR): qHTS | AID 504847, 2011 | Vitamin D3 receptor (Homo sapiens), P11473 | VDR-SRC2-3 peptide fluorescence polarization, 2 h | Potency, µM, for the others: max response, negative = inhibition, usual class: inhibitors | 0.93% of 400,000 active; further: potency means the concentration at half of the fitted maximal effect; on the % scale 0 is the no-effect control and ±100 the full control effect
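After 23 nl compound addition and a short centrifugation, plates sat for 2 hours at ambient temperature; polarization of fluorescence then indicated loss of VDR binding to peptide SRC2-3.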
Vif-A3F inh = qHTS for Inhibitors of Vif-A3F Interactions: qHTS; HeLa A3F-eYFP + Vif (tagged APOBEC3F with the HIV-1 protein that degrades it), YFP fluorescence increase; AID 602313, 2012; Potency, µM (series often up to 46.1 µM), inactives show at the top dose activity, negative = active; 0.2% of 390,000 active; further: potency means the concentration at half of the fitted maximal effect; % of control where 0% means no effect; nearly all actives have a fitted effect of over 65% in size
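HeLa cells stably expressing A3F-eYFP plus Vif, plated and incubated overnight at 37 deg C, then exposed to compounds overnight at 37 deg C. Blocked degradation read as raised yellow fluorescence (Ex 488/Em 500-530).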
PLK1 PBD inh = qHTS for Inhibitors of PLK1-PDB (polo-like kinase 1 - polo-box domain): Primary Screen; Serine/threonine-protein kinase PLK1 (Homo sapiens), P53350; Plk1 PBD binding of FITC phosphopeptide, fluorescence polarization; Potency, µM, for inactives: max response, negative = inhibition, most hits filed as inhibitors; 2.8% of 360,000 active; AID 720504, 2013; further: potency means the concentration at half of the fitted maximal effect; series mostly up to about 57 µM; on the % scale 0 is the no-effect control and ±100 the full control effect; nearly all actives have a fitted effect of over 65% in size
Vif-APOBEC3G blk = qHTS for Inhibitors of Vif-A3G Interactions: qHTS | 0.076% of 410,000 active | Potency, µM (highest dose often 46.1 µM), for inactives: at the top dose activity, negative = active, hits mostly inhibitors | DNA dC->dU-editing enzyme APOBEC-3G (Homo sapiens), Q9HC16 | HeLa A3G-eYFP + Vif (tagged APOBEC3G with the HIV-1 protein that degrades it), YFP fluorescence, overnight; further: potency means the concentration at half of the fitted maximal effect; on the % scale 0 is the no-effect control and ±100 the full control effect; nearly all actives have a fitted effect of over 60% in size
Target sequence (Q9HC16 whole entry, looked up): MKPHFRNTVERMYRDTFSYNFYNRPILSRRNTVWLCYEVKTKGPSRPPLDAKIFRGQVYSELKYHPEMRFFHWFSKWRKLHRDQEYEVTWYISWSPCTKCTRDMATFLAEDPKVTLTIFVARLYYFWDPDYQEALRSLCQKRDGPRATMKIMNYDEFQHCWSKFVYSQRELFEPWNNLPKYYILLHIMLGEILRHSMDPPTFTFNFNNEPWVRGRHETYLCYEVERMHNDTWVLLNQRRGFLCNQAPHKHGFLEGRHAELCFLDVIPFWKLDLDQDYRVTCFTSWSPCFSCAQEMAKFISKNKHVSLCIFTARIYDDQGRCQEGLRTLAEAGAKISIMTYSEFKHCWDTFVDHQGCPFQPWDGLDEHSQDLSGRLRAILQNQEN
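HeLa cells stably expressing Vif and C-terminally eYFP-tagged A3G, seeded overnight at 37 deg C, then exposed to compound by pintool overnight at 37 deg C. Rise in yellow fluorescence (Ex 488/Em 500-530, Acumen) marks blocked Vif-driven A3G degradation.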
Numbers without * were called inactive; ? = inconclusive; nt = no result given. The list is not random: actives were taken first. Their share in the collection is about 3.1%. Unless noted, the call rests on the fitted dose curve; in most records, active means well fitted curve in the direction sought with a large enough effect; inconclusive means small, poorly fitted or top-dose-only effect, or another doubt; inactive means no such curve, though single readings can be large; an effect the other way counts as inactive or inconclusive.

SMILES | TSHR antag | VDR inh | Vif-A3F inh | PLK1 PBD inh | Vif-APOBEC3G blk
NC(=S)N=Nc1ccc(O)cc1 | nt | ? | -17.9% | 26.7µM* | -0.1%
COc1ccc2cc(C3CC(c4cccs4)=NN3S(C)(=O)=O)c(Cl)nc2c1 (configuration not stated) | -0.2 | -27.9% | 0.7% | 6.7µM* | -2.4%
CC(C)Nc1oc(-c2ccccc2)nc1-c1cccc2ccccc12 | nt | 0.1% | nt | nt | nt
COc1cccc(-c2ccc3c(N)c(C(=O)c4ccc(Cl)cc4)sc3n2)c1 | nt | -11.1% | ? | nt | 10µM*
COc1ccccc1NC(=O)CCCCCN1C(=O)c2cccc([N+](=O)[O-])c2C1=O | -8.2 | -11.8% | -2.6% | -15.4% | -1.1%
Clc1ccc(-c2nnnn2-c2ccc(Cl)cc2)cc1 | -7.2 | 8.5% | 9.5% | -6.8% | 2.1%
O=CC(=O)c1ccc(F)cc1 | nt | nt | nt | nt | 3.5%
Cc1ccc(NC(=O)c2cnn(-c3ccccc3)c2NC(=O)c2ccco2)cc1 | 5.9 | -21.7% | -3.9% | 3.36µM* | -4.6%
Cc1ccccc1CN1Cc2cccc3c2[C@H](C=CC3)CC1=O | nt | nt | nt | nt | 2.4%
CCCSc1ncc(Cl)c(C(=O)Nc2sc3c(c2C(=O)NCCCOC)CCCC3)n1 | nt | nt | nt | nt | 1.1%
CC(=O)N1CCc2c(sc(NC(=O)C3CC3)c2-c2nc3ccccc3s2)C1 | -19.2 | -5.9% | ? | ? | ?
CC(=O)Nc1ccc2nc(NC(=O)c3ccc([N+](=O)[O-])o3)sc2c1 | -17.9 | -15.1% | 5.5% | -9.4% | 12.6µM*
CCCCCCCC/C=C\CCCCCCCC(=O)N[C@H](CO)Cc1ccc(O)cc1 | nt | -0.5% | nt | nt | nt
COc1cc(C(=O)NCCNC(=O)c2ccco2)cc(OC)c1OC | nt | ? | 10.2% | 26.7µM* | -0.7%
Cc1onc(-c2ccccc2)c1C(=O)OCCOc1ccccc1F | -17.6 | ? | -8.0% | 26.7µM* | -1.7%
COCCNC(=S)N1CCN(c2nc(-c3ccc(F)cc3)cs2)CC1 | 1.9 | -24.9% | 2.1% | -12.8% | 1.9%
Oc1[nH]c2ccccc2c1N=Nc1ccccc1Cl | nt | -22.9% | 22.4µM* | 6.2% | -15.2%
Cc1cc(C(=O)OCC(=O)N2CCOCC2)c(C)n1-c1ccccc1 | nt | 6.1% | -4.2% | 1.8% | 0.2%
O=C(NCC1CCCN(Cc2cccc(C(F)(F)F)c2)C1)c1ccc(F)cc1 (configuration not stated) | 11.6 | -5.1% | -1.6% | -7.5% | 2.8%
Cn1c(=S)c2[nH]c(SCCN3CCCC3)nc2n(C)c1=O | 18.0 | ? | ? | -28.3% | 0.6%
C[C@]12CCC[C@H](O1)c1c(cc3c(c1O)C(=O)c1c(O)cc(O)cc1C3=O)O2 | nt | -0.5% | 8.91µM* | ? | 5.62µM*
N#Cc1nc(COc2ccc(-c3ccccc3)cc2)oc1N1CCC(C(N)=O)CC1 | nt | -11.5% | nt | nt | 0.3%
Cc1nc(Nc2ccc(Cl)c(Cl)c2)sc1C(=O)Nc1ccccc1 | 1.3 | ? | -13.1% | 26.7µM* | 1.9%
O=C(N/C(=C\c1ccccc1)C(=O)N1CCCCCC1)c1ccccc1 | -6.6 | -27.5% | 8.2% | 29.9µM* | -2.9%
COc1ccc(C(=O)Nc2ccccc2C(=O)N2CCOCC2)cc1Br | -6.4 | -8.4% | 2.5% | 26.7µM* | -1.5%
SMILES | TSHR antag | VDR inh | Vif-A3F inh | PLK1 PBD inh | Vif-APOBEC3G blk
O=CCCCC=O | nt | -5.3% | nt | nt | nt
O=C(CN1C(=O)c2ccccc2S1(=O)=O)NCCSCc1cccc(Cl)c1 | -96.2* | 17.9% | 0.0% | -15.5% | -0.2%
Cn1cnnc1Sc1nc2ccccc2nc1NS(=O)(=O)c1ccccc1 | -10.1 | -16.9% | ? | -11.8% | -1.5%
O=C(O)C1=CC(=C(c2ccc(O)c(C(=O)O)c2)c2ccc(O)c(C(=O)O)c2)C=CC1=O | -15.5 | 8.91µM* | nt | nt | nt
Cn1ccnc1Sc1nc2ccccc2nc1NS(=O)(=O)c1ccccc1 | 16.8 | -15.2% | 25.1µM* | ? | -13.3%
COc1ccc(C(c2nnnn2Cc2cccs2)N2CCN(c3ccc(F)cc3)CC2)cc1OC (configuration not stated) | -41.4 | -27.3% | nt | 21.2µM* | -5.9%
COc1ccc(C)cc1-n1[nH]nnc1=S | -3.6 | 8.5% | ? | -18.0% | -1.7%
Cc1ccc(C)c(CS(=O)(=O)c2cn(CC(=O)N(C(C)C)C(C)C)c3ccccc23)c1 | nt | 15.0% | -17.7% | nt | -0.2%
Cc1sc2ncnc(N(C)Cc3ccco3)c2c1C | -17.3 | -5.9% | 0.4% | -1.7% | 2.9%
COc1cc(/C=N/Nc2nc(N3CCCC3)nc(N3CCCC3)n2)ccc1OCc1ccccc1F | -70.6* | -9.6% | -19.8% | -7.9% | 2.8%
CC(C)c1ccc(CNn2cnnc2)cc1 | 4.2 | -14.8% | -25.9% | 26.7µM* | 0.5%
CC[n+]1c(/C=C/Nc2ccccc2)oc2ccccc21 | -8.4 | -4.0% | 11.2µM* | 9.1% | 7.94µM*
OC(Cc1ccc2ccccc2n1)c1c(Cl)cccc1Cl (configuration not stated) | nt | nt | nt | nt | -3.7%
O=C(Nc1ccc2nc(SCC(=O)N3CCCc4ccccc43)sc2c1)c1cccc(Cl)c1 | nt | 1.9% | 1.7% | nt | 0.7%
CCOC(=O)c1sc(=S)n(-c2ccccc2Cl)c1SC | 21.5 | 5.7% | -6.9% | -24.9% | -14.6%
O=C1CCC/C(=N/Nc2ccc(Cl)cc2)C1 | -21.5 | ? | 1.7% | 29.9µM* | -6.4%
COc1cc(C2Nc3cccc4cccc(c34)N2)ccc1OC(C)=O | -14.7 | -22.2% | 3.2% | 26.7µM* | -1.9%
Cc1ccc(C(=O)c2sc(Nc3ccc(F)cc3)nc2N)c(C)c1 | nt | 7.2% | 1.0% | nt | -15.6%
CCN(CC)CCSc1nc2ccccc2c(=S)n1-c1ccccc1 | 3.1 | 1.3% | -1.1% | 23.8µM* | 1.2%
COc1ccc2c(c1)c(C(=O)CN(C)C)c(C)n2C | nt | nt | nt | nt | 4.9%
CCOn1c(=O)c(-c2cccs2)[n+]([O-])c2ccccc21 | 4.2 | 3.6% | -4.8% | ? | -4.9%
O=C(CN1C(=O)c2ccccc2S1(=O)=O)NCCSC1CCCCC1 | -6.3 | 2.8% | -9.7% | -7.2% | -21.9%
COc1ccccc1OCC(=O)NCC1CCCN(C(=O)c2ccccc2C(C)=O)C1 (configuration not stated) | -6.4 | -4.1% | -9.0% | 1.5% | 1.0%
